Source: PubChem BioAssay (Tox21)
Records with an inconclusive call do not appear. Activity calls are given as the source filed them. Unless noted, calls follow the shape of the dose curve; as a rule, active = well fitted curve in the direction sought with a large enough effect in the repeat runs; inconclusive = weak or mixed curves; inactive = no such curve, though single readings can be large; an effect the other way counts as inactive or inconclusive.

Experiments:
[1] = qHTS assay to identify small molecule antagonists of the estrogen receptor alpha (ER-alpha) signaling pathway using the BG1 cell line in the presence of 0.1 nM 17-beta-estradiol - cell viability counter screen (AID 1259241); also: nearly all actives have a fitted effect of over 40% in size
How it was run: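 CellTiter-Fluor read (30 min, 37C) on ER-alpha/ERE-luc VM7Luc4E2 cells; 22 hr compound treatment; agonist 0.1 nM E2 final; same-well multiplex.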

[2] = qHTS assay to identify small molecule antagonists of the androgen receptor (AR) signaling pathway using the MDA cell line in the presence of 0.5 nM R1881 - cell viability counter screen (AID 1259242); also: nearly all actives have a fitted effect of over 45% in size; also: potency is read from the fitted curve at half-maximal effect
How it was run: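 R1881 at 0.5 nM final stimulated MDA-kb2 cells during 16 hr compound treatment at 37C. Cytotoxicity read: CellTiter-Fluor fluorescence after 30 min.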

[3] = qHTS assay to identify small molecule phospholipidosis (PLD) inducers (AID 1259344; active = well fitted curve in the direction sought with a large enough effect; an effect the other way counts as inactive or inconclusive)
How it was run: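 Fluorescent phospholipid staining (LipidTOX Red) measured by automated microscopy in fixed HepG2 cells after 24 h treatment; nuclei counterstained with Hoechst 33342; amiodarone as reference inducer.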

[4] = qHTS assay to identify small molecule HDAC inhibitors (AID 1259364);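 also: wild-type HCT-116 cells with endogenous class I/II HDAC activity; top concentration of the series differs between compounds; nearly all actives have a fitted effect of over 45% in size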
How it was run: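 Relative class I and II HDAC activity is taken from the luminogenic signal in HCT-116 cells, with compound exposure 2 hr and reagent development 30 min at room temperature.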

[5] = qHTS assay to identify small molecule HDAC inhibitors - cell viability counter screen (AID 1259365); also: series mostly up to about 92 µM; nearly all actives have a fitted effect of over 50% in size
How it was run: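 To flag cytotoxic hits, 1,500 wild-type HCT-116 cells per well, plated the day before, receive test compounds for 2hr at 37 C before CellTiter-Glo reagent and a luminescence read.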

[6] = qHTS assay to identify small molecule antagonists of the sonic hedgehog signaling (Shh) pathway - cell viability counter screen (AID 1259367); also: nearly all actives have a fitted effect of over 55% in size
How it was run: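 Using CellTiter-Fluor, viability of Gli1-Luc reporter 3T3 cells is read by fluorescence in the wells used for the Shh luciferase assay. Treatment lasts 23 hr with conditioned medium, then reagent 1 hr at 37C.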

[7] = qHTS assay to identify small molecule agonists of the sonic hedgehog signaling (Shh) pathway (AID 1259368; calls by dose curve; also: nearly all actives have a fitted effect of over 15% in size; also: potency is read from the fitted curve at half-maximal effect)
How it was run: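 Mouse fibroblast (NIH/3T3) reporter cells with stably integrated Gli1-Luc were treated 24 hr with compound; firefly luciferase luminescence served as the read-out.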

[8] = qHTS assay to identify small molecule agonists of the sonic hedgehog signaling (Shh) pathway - cell viability counter screen (AID 1259366); also: nearly all actives have a fitted effect of over 50% in size
How it was run: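 Fluorescence from CellTiter-Fluor reports live cells in this counter screen. NIH/3T3-derived Gli1-Luc reporter cells receive test compounds for 24hr at 37C; reagent goes in at 23hr.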

Measured: Potency

O=C(Nc1ccc([N+](=O)[O-])cc1)Nc1ccc([N+](=O)[O-])cc1
inactive: [1] | [2] | [3] | [4] | [5] | [6] | [7]

C=CC(C)=CCC=C(C)C
inactive: [1] | [2] | [4] | [5] | [8] | [6] | [7]

CO[C@H]1O[C@H](CO)[C@@H](O)[C@H](O)[C@H]1O
inactive: [1] | [2] | [4] | [5] | [8] | [6] | [7]

CC1CC(O)CC(C)(C)C1 (configuration not stated)
inactive: [1] | [2] | [3] | [4] | [5] | [8] | [6]

CC(C)CCCCCOC(=O)CCCCC(=O)OCCCCCC(C)C
inactive: [1] | [2] | [4] | [5] | [8] | [6] | [7]

O=c1[nH]c2ccc(S(=O)CCN3CCC(Cc4ccc(F)cc4)CC3)cc2o1 (configuration not stated)
inactive: [1] | [2] | [4] | [5] | [8] | [6] | [7]

C[N+]1(C)CCC(=C(c2ccccc2)c2ccccc2)CC1
inactive: [1] | [2] | [3] | [4] | [5] | [8] | [6] | [7]

O=C(O)c1ccc(CO)o1
inactive: [1] | [2] | [4] | [5] | [8] | [6] | [7]

Fc1c(F)c(F)c(Br)c(F)c1F
inactive: [1] | [2] | [4] | [5] | [8] | [6] | [7]

CCCCCCCC/C=C\CCCCCCCC(=O)OC(CO)CO
inactive: [1] | [2] | [4] | [5] | [8] | [6] | [7]

O=C(OCCOCCO)c1ccccc1Nc1cccc(C(F)(F)F)c1
inactive: [1] | [2] | [3] | [4] | [5] | [8] | [6] | [7]

C/C=C(\C)C(=O)OCCC(C)CCC=C(C)C (configuration not stated)
inactive: [1] | [2] | [4] | [5] | [8] | [6] | [7]

N#C/C(=C1\SCC(c2ccccc2Cl)S1)n1ccnc1 (configuration not stated)
inactive: [1] | [2] | [3] | [4] | [8] | [6]

CC(C)C(OC(=O)c1ccccc1)C(C)(C)COC(=O)c1ccccc1 (configuration not stated)
inactive: [1] | [2] | [4] | [5] | [8] | [6]

Nc1nccs1
inactive: [1] | [2] | [3] | [4] | [8] | [6]

C[C@@H]1C[C@H]2[C@@H]3CCC4=CC(=O)C=C[C@]4(C)[C@@]3(F)[C@@H](O)C[C@]2(C)[C@@]1(O)C(=O)CO
inactive: [1] | [2] | [4] | [5] | [8] | [6] | [7]

COCCOC(=O)C1=C(C)NC(C)=C(C(=O)OC/C=C/c2ccccc2)C1c1cccc([N+](=O)[O-])c1 (configuration not stated)
inactive: [1] | [2] | [3] | [4] | [5] | [6]

Nc1nc(Cl)nc2c1ncn2[C@@H]1O[C@H](CO)[C@@H](O)[C@@H]1F
inactive: [1] | [2] | [3] | [4] | [5] | [8] | [6] | [7]

CCCC1C(CC)=CC(CC)=CN1c1ccccc1 (configuration not stated)
active: [2] 48.6 µM
inactive: [1] | [4] | [5] | [8] | [6] | [7]

CCCCC(CC)CNCC(CC)CCCC (configuration not stated)
inactive: [1] | [2] | [4] | [5] | [8] | [6] | [7]

Cc1nc2ccccn2c(=O)c1CCN1CCC(C(=O)c2ccc(F)cc2)CC1
inactive: [1] | [2] | [3] | [4] | [5] | [6]

CCOC(=O)c1ccccc1OC
inactive: [1] | [2] | [4] | [5] | [8] | [6] | [7]

Cc1cnc(C)c(C)n1
inactive: [1] | [2] | [4] | [5] | [8] | [6] | [7]

C=CC(C)(C)CC(=O)OC
inactive: [1] | [2] | [4] | [8] | [6] | [7]

NC(=O)Cn1c(=O)cc(CCN2CCN(c3nccc4sccc34)CC2)c2ccc(F)cc21
inactive: [1] | [2] | [5] | [7]

C=CC(=O)NCOCC(C)C
inactive: [1] | [2] | [4] | [5] | [6] | [7]

CC1=C(/C=C/C(C)=C\C=C\C(C)=C\C(=O)O)C(C)(C)CCC1
active: [7] 8.63 µM
inactive: [1] | [2] | [4] | [5]

CCC(Cc1ccccc1)(C(=O)c1ccc(N2CCOCC2)cc1)N(C)C (configuration not stated)
inactive: [1] | [4] | [8] | [6] | [7]

C[C@@H]1C[C@H]2[C@@H]3CCC4=CC(=O)C=C[C@]4(C)[C@@]3(F)[C@@H](O)C[C@]2(C)[C@H]1C(=O)CO
inactive: [1] | [2] | [4] | [5] | [8] | [6] | [7]

CC1C2CC(CC2C2CCCC(O)C2)C1(C)C (configuration not stated)
inactive: [1] | [2] | [4] | [6] | [7]
